# A selection: hits, their analogues and other compounds. The true share with any hit is near 4.6%.
# NR3A LBD binder – binders of NR3A ligand-binding domain, primary screen, biophysical, differential scanning fluorimetry, uHTS; NR3A LBD differential scanning fluorimetry, Tm shift; 0% = protein alone, 100% = glycine-bound protein; Tm shift relative to glycine control, % at 25 µM; hit rate 2.5% among 340,000;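 active = melting temperature shift of at least 10% of the positive control shift, at one fixed dose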
# ADAM17 inh – ADAM17 inhibitors, primary screen, biochemical, QFRET; recombinant ADAM17, EDANS/DABCYL FRET peptide cleavage; Disintegrin and metalloproteinase domain-containing protein 17 (Homo sapiens), P78536; hit rate 0.83% among 370,000; inhibition, % at 6.95 µM;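 active = inhibition above the mean of compounds lying between control limits plus 3 SD, set per campaign, cut at about 8.5% in these data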;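 note: 0% = DMSO-only wells as the low control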
# Target sequence (P78536 215-824 limits assumed): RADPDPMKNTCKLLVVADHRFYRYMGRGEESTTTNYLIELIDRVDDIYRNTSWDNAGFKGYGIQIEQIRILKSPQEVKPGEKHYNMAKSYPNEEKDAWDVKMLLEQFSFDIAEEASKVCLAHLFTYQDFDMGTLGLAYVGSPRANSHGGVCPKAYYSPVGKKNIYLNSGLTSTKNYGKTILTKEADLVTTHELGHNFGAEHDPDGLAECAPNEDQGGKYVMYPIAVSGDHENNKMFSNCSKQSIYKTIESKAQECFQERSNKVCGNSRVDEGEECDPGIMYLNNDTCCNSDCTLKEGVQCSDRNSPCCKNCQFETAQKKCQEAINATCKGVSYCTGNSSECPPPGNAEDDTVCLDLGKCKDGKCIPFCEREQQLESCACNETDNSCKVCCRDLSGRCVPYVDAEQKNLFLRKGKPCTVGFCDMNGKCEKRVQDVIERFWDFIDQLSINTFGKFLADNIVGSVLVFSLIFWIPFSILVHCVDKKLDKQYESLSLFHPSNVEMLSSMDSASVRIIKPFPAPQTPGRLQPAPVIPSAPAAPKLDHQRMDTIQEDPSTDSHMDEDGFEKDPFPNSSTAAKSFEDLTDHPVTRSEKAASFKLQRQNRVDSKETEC
# FAS TE block – FAS thioesterase domain inhibitors, primary screen, biochemical, fluorescence intensity, uHTS. hit rate 0.67% among 360,000. AID 602261, 2012. Fatty acid synthase (Homo sapiens), P49327. recombinant FAS-TE, OMFH fluorogenic substrate, fluorescence endpoint. inhibition, % at 15 µM;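 active = compounds whose normalised, plate-corrected inhibition of enzyme fluorescence in the single-dose primary screen is 50% or more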;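 note: 0% = DMSO with enzyme and 100% = substrate without enzyme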
# ADAM10 inh – human ADAM10 inhibitors, primary screen, biochemical, QFRET, HTS; hit rate 0.62% among 370,000; inhibition, % at 7 µM; recombinant ADAM10, EDANS/DABCYL FRET peptide cleavage, 3 h;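 active = inhibition above a per-campaign cutoff equal to the mean of compounds falling between control-based bounds plus 3 SD, cut at about 20% in these data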;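 note: 0% = DMSO wells while the 100% control is not disclosed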
# KLK7 zymogen act – proKLK7 zymogen activators, primary screen, biochemical, fluorescence intensity. purified proKLK7, EDANS-DABCYL substrate fluorescence; 100% is mature enzyme control, 0% vehicle. Kallikrein-7 (Homo sapiens), P49862. AID 652039, 2013. hit rate 0.9% among 370,000. activation, % at 7 µM;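 active = activation above the mean of all tested compounds plus 3 SD, computed per campaign excluding outliers beyond control limits, cut at about 13% in these data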
# ADAM10 confirm – human ADAM10 inhibitors, confirmation, biochemical, QFRET, triplicate | shares compounds with ADAM10 inh | ADAM10 QFRET peptide cleavage, EDANS fluorescence | inhibition, % at 6.95 µM | hit rate 1% among 2,100 | AID 743208, 2013;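 active = inhibition above about 20% chosen separately for each screening run, limit read from the data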;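 note: 0% = DMSO wells and 100% = marimastat wells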
# ADAM17 counter – ADAM17 inhibitors, counter-screen for ADAM10 exosite inhibitor project, biochemical, QFRET, high throughput; hit rate 0.5% among 2,100; ADAM17 QFRET peptide cleavage, EDANS fluorescence; inhibition, % at 6.95 µM; shares compounds with ADAM10 inh;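 active = mean triplicate inhibition above the solvent-only control wells' mean plus 3 SD, cut at about 12% in these data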;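 note: 0% = DMSO wells and 100% = marimastat wells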
# Starred values were filed as active, the others as inactive; . = not tested or not shown.
SMILES,NR3A LBD binder,ADAM17 inh,FAS TE block,ADAM10 inh,KLK7 zymogen act,ADAM10 confirm,ADAM17 counter
O=C(CCN1CCN(Cc2ccccc2)CC1)Nc1ccc(OCc2ccccc2)cc1,-1,2,1,21*,0,4,1
C[C@H](CCC(=O)OCc1cn(CC(=O)c2ccc(O)cc2)nn1)C1CC[C@H]2[C@@H]3CC[C@@H]4C[C@H](O)CC[C@]4(C)[C@H]3C[C@H](O)[C@]12C (stereo not given in full),2,7,15,30*,1,8,1
Cc1ccc(C(=O)NCC(=O)OCc2nc3sc(C)c(C)c3c(=O)[nH]2)cc1,.,0,.,-8,0,.,.
COc1cccc(-c2cnc(C(O)c3ccc(SC)cc3)[nH]2)c1 (stereo not given),.,1,2,10,-1,.,.
Cc1ccc(/C=N/NC(=O)CSc2nnc(-c3ccccc3)n2-c2ccc(Cl)cc2)o1,-13,8,1,27*,0,2,1
Cc1ccc(CNC(=O)[C@@H](Cc2ccccc2)NC(=O)[C@H]2O[C@@H](n3ccc(N)nc3=O)[C@H](O)[C@@H]2O)o1,.,-6,.,-9,1,.,.
O=C(NCc1ccccc1)C1(C(=O)C2CC2)CC(c2ccccn2)=NO1 (stereo not given),.,2,.,-3,0,.,.
O=C(COC(=O)C1CCN(c2ccc(C(F)(F)F)cn2)CC1)Nc1ccc(Cl)cc1,24*,7,30,27*,0,9,4
O=S(=O)(NCC(Nc1ccc(Cl)cc1)c1ccccc1)c1ccc(Cl)cc1 (stereo not given),28*,7,30,23*,0,12,4
O=C(NCc1ccc2c(c1)OCO2)c1ccccc1Cl,-1,-3,-2,2,0,.,.
COc1cc(N=Nc2ccc3ccccc3c2)ccc1O,1,5,23,18,-1,.,.
Cc1cccc(NC(=O)c2cc3n(n2)C(C(F)(F)F)CC(c2ccc4c(c2)OCO4)N3)c1 (stereo not given),8,5,36,22*,0,2,-1
Cc1ccc(S(=O)(=O)N(C)c2ccc(C(=O)Nc3ccccn3)cc2)cc1,2,4,9,9,0,.,.
CCn1cc(C2Nc3ccccc3C(=O)N2O)c(C)n1 (stereo not given),2,-3,-5,-25,0,.,.
Cc1c(Cl)cccc1NC(=O)CNC(=O)Cc1c[nH]c2ccccc12,0,0,-1,33*,0,3,0
COc1ccc(-c2noc(CCC(=O)Nc3cccc(C)c3)n2)cc1,2,1,10,5,0,.,.
Cc1ccc(Cl)cc1N(CC(=O)Nc1cccc(N(C)S(C)(=O)=O)c1)S(C)(=O)=O,-3,-2,2,0,0,.,.
Oc1ccc(-c2nccc(-c3ccc(Br)cc3)n2)cc1,37*,6,8,20*,0,6,2
CCOc1ccc(-n2c(SCC(=O)Nc3ccc(S(=O)(=O)Nc4cc(C)nc(C)n4)cc3)nnc2-c2ccc(C)cc2)cc1,.,3,.,4,0,.,.
CC(Nc1nc(-c2ccccc2)nc2ccccc12)c1ccccc1 (stereo not given),8,11*,30,29*,0,9,3
Cc1ccc(NC(=O)c2ccc(CSc3nccc(C)n3)cc2)cc1,-4,-2,15,22*,0,3,0
C[C@H]1CCCN1c1ccc2c(c1)OCCCN(C1CC1)S2(=O)=O,.,0,.,2,0,.,.
COc1ccc(-c2cn[nH]c2-c2ccc(OCc3ccccc3)cc2O)cc1,12*,7,-4,20*,0,14,5
Cc1[nH]c2ccccc2c1N=Nc1ccccc1F,13*,8,25,30*,1,6,1
CCc1ccc(C(=O)N/N=C(\C)c2ccncc2)s1,1,1,-2,-5,-2,.,.

# Compound activity as filed in PubChem.
